These results are taken from PubChem BioAssay (Tox21).

“And” between values parts separate entries of the source, which are not always exact repeats. Equal values may be shown once. Records with an inconclusive call do not appear. Where a structure was tested more than once in an assay, its records may differ in their call. The source made the active and inactive calls. Unless noted, the call rests on the fitted dose curve; in most records, active means well fitted curve in the direction sought with a large enough effect in the repeat runs; inconclusive means weak or mixed curves; inactive means no such curve, though single readings can be large; an effect the other way counts as inactive or inconclusive.

The target of assay [1] is Thyrotropin receptor (Homo sapiens) (UniProt P16473). The assay can be described thus: qHTS assay to identify small molecule antagonists of the thyroid stimulating hormone receptor (TSHR) signaling pathway (AID 1259385; calls by dose curve; further: nearly all actives have a fitted effect of over 20% in size). In a few lines:
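TSHR-HEK293 cells were plated and held 18 h at 37C/5% CO2, then given compound plus Ro20-1724 and stimulated with TSH at 1.5 ng/mL final. After 30 min at room temperature, cAMP was detected with cAMP-d2/anti-cAMP-cryptate (1 h) by fluorescence.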

The nature of assay [2]: qHTS assay to identify small molecule agonists of the estrogen receptor alpha (ER-alpha) signaling pathway in the presence of an antagonist - cell viability counter screen (AID 1259386). Further: series mostly up to about 92 µM; nearly all actives have a fitted effect of over 30% in size. Put shortly: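 Compounds tested at 15 concentrations for 22 h at 37C alongside 10.0nM (final) ICI-182,780 antagonist, in VM7Luc4E2 cells grown in phenol red-free, charcoal-stripped medium. Viability read by CellTiter-Fluor fluorescence after 1 h reagent incubation.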
On the technique in general: qHTS replaces the single test concentration by a dilution series.

In assay [3] the target is Progesterone receptor (Homo sapiens) (UniProt P06401). The assay can be described thus: qHTS assay to identify small molecule agonists of the progesterone receptor (PR) signaling pathway (AID 1346784; calls by dose curve; further: nearly all actives have a fitted effect of over 30% in size). In a few lines:
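Compounds were tested for PR agonism in HEK 293T cells bearing a beta-lactamase gene under UAS control. Treatment lasted 16 hr at 37C; signal came from fluorescence of a FRET substrate.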

The target is the same in assay [4]. The assay is described as follows: qHTS assay to identify small molecule antagonists of the progesterone receptor (PR) signaling pathway (AID 1346795; active means well fitted inhibition curve with a large enough effect in the signal ratio in the repeat runs, not every such curve was filed as active; the % refers to the signal ratio). Put shortly: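 In HEK293T cells bearing the PR-UAS-bla reporter, compound effects on promegestone-driven (1 nM) beta-lactamase expression are assessed after 16 hr using a fluorescent FRET substrate incubated 2 hr at room temperature.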

The nature of assay [5]: qHTS assay to identify small molecule antagonists of the progesterone receptor (PR) signaling pathway - cell viability counter screen (AID 1346798). Further: nearly all actives have a fitted effect of over 50% in size. Further: potency means the concentration at half of the fitted maximal effect. Put shortly:
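Following a 4 hr attachment, PR-UAS-bla HEK293T cells in charcoal-stripped FBS medium were exposed to compounds with R5020 for 16 hr; CellTiter-Glo was added and luminescence read after 30 min at room temperature.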

Assay [6] in a line: qHTS assay to identify small molecule agonists of the progesterone receptor (PR) signaling pathway - cell viability counter screen (AID 1346799; calls by dose curve; further: nearly all actives have a fitted effect of over 45% in size; further: potency means the concentration at half of the fitted maximal effect). In a few lines:
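Here, 3,000 PR-UAS-bla HEK293T cells per well were treated with compounds for 16 hr after a 6 hr preincubation at 37C and 5% CO2; cell viability is the CellTiter-Glo luminescence signal.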

The nature of assay [7]: qHTS assay to identify small molecule antagonists of the TGF-beta/Smad signaling pathway - cell viability counter screen (AID 1346824). Further: nearly all actives have a fitted effect of over 50% in size. Put shortly:
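SBE-bla HEK 293T cells were plated overnight at 37 C, then given compounds in DMSO plus TGF-beta1 (added as 0.25 ng/mL solution) for 5 hr. After the bla read, CellTiter-Glo was added to the same wells and luminescence read after 30 min at room temperature.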

Assay [8] in a line: qHTS assay to identify small molecule agonists of the TGF-beta/Smad signaling pathway - cell viability counter screen (AID 1346829). Further: top concentration of the series differs between compounds; nearly all actives have a fitted effect of over 45% in size. Put shortly: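 Here the cytotoxicity of library compounds is measured in SBE-bla HEK 293T cells treated for 5 hr, using CellTiter-Glo added to wells already read for the beta-lactamase reporter.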
Assay [9] can be described thus: qHTS assay to identify small molecule agonists of the TGF-beta/Smad signaling pathway (AID 1346859; active means well fitted activation curve with a large enough effect in the signal ratio in the repeat runs, not every such curve was filed as active; the % refers to the signal ratio; further: series mostly up to about 77 µM). Put shortly: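 Each well held 4,000 SBE-bla HEK 293T cells incubated overnight before compound addition; 5 hr later the cleavable FRET substrate went on for 2 hr at room temperature, and fluorescence was read at two emissions.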
In assay [10] the target is Thyrotropin-releasing hormone receptor (Homo sapiens) (UniProt P34981). The assay can be described thus: qHTS assay to identify small molecule antagonists of the thyrotropin-releasing hormone receptor (TRHR) signaling pathway (AID 1346877; active means well fitted inhibition curve with a large enough effect in the repeat runs, not every such curve was filed as active; further: series mostly up to about 51 µM). Put shortly:
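Antagonist mode: after a 5 min room-temperature compound exposure, cells were stimulated with 1 nM (final) TRH. Dye-loaded TRHR-HEK293 cells were used, and calcium-dependent fluorescence was followed for 3 min, with 15-point titrations run in triplicate.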

Chain of Thyrotropin receptor (Homo sapiens) (P16473 whole entry, looked up): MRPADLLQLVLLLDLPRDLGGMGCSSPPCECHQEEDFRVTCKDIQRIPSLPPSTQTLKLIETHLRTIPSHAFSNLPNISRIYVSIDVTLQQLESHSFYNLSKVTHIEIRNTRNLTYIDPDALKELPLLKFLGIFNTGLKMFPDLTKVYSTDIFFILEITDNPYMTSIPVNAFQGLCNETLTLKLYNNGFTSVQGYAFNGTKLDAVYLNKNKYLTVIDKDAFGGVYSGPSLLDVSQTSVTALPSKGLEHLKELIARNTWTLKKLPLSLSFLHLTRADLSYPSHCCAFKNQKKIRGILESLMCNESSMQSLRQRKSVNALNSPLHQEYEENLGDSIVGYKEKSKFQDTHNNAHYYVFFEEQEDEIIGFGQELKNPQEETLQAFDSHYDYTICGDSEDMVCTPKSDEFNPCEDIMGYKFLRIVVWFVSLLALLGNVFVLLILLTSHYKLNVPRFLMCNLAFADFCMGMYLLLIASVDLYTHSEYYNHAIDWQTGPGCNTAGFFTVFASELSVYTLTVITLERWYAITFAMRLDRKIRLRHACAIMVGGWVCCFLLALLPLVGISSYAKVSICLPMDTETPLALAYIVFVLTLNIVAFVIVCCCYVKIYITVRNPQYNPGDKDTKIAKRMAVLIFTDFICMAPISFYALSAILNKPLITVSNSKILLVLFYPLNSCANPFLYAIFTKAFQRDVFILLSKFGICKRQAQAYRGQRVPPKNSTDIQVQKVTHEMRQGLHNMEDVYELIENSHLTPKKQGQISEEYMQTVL
Chain of Thyrotropin-releasing hormone receptor (Homo sapiens) (P34981 whole entry, looked up): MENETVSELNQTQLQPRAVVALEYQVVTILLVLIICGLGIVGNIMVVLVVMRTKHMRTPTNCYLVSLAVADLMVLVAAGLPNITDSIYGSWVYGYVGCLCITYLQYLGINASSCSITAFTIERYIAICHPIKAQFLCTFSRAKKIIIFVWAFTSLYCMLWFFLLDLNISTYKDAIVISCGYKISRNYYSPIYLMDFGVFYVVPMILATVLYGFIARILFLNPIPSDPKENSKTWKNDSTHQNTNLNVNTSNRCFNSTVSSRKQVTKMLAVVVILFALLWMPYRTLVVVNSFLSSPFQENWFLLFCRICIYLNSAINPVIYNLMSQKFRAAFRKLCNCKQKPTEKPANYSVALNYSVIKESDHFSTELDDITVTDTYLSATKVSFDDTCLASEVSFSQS
Chain of Progesterone receptor (Homo sapiens) (P06401 whole entry, looked up): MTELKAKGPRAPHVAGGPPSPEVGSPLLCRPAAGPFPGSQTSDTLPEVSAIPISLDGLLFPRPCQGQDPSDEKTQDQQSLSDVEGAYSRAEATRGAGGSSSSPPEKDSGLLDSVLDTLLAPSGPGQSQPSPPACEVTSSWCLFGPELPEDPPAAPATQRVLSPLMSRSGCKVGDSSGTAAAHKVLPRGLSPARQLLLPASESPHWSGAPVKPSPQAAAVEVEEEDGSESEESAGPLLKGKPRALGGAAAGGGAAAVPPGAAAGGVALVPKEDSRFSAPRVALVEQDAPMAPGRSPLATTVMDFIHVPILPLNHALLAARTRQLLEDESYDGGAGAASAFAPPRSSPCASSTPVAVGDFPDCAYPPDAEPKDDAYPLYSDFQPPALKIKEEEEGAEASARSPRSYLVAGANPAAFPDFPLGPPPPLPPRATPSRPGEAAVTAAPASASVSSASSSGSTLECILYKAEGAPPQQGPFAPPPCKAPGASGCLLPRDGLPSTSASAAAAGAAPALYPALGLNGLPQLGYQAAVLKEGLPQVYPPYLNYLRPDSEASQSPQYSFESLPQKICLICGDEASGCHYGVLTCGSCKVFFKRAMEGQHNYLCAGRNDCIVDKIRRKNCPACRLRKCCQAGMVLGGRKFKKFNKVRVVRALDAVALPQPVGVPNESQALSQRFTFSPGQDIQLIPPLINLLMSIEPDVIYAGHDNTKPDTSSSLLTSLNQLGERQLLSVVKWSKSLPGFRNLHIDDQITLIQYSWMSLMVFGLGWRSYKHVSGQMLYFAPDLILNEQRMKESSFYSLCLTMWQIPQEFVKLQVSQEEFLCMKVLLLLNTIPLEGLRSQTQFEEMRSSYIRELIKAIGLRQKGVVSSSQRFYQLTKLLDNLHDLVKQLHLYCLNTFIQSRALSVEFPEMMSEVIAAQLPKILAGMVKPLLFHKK

As for `CCSC(=O)Cl`, the compound was called inactive in assay [1], in assay [7] and in assay [9]. The Potency entry in [2], in assay [3], in assay [4], in [5], in assay [6] and in assay [8] was “inactive” throughout. Also, the Potency result in [10] is “inactive”.
On to `O=c1[nH]oc2c1CCNC2`, for which the result in [1], in assay [7] and in [9] was inactive. Moreover, the Potency entry in assay [2], in assay [3], in assay [4], in assay [5], in assay [6] and in assay [8] was “inactive” throughout.
On to `Cc1ccc(Cl)c(O)c1`, for which the outcome in assay [1], in [7] and in assay [9] was inactive. Besides, the Potency result in assay [2], in assay [3], in assay [4], in assay [5], in assay [6] and in assay [8] was “inactive” in each case. In addition, the Potency result in assay [10] was “inactive”.
On to `CCC1(CC)C(=O)C=CNC1=O`, for which the compound was called inactive in assay [1], in [7] and in assay [9]. For the same compound, the Potency result in assay [2], in assay [3], in assay [4], in assay [5] and in assay [6] was “inactive” in each case.
Turning to `COc1cc(CCN)cc(OC)c1OC`, the result in [1], in assay [7] and in assay [9] was inactive. Further, the Potency entry in [2], in assay [3], in assay [4], in assay [5], in assay [6] and in assay [8] was “inactive” throughout.
Turning to `CCOC(=O)CCl`, the call in assay [1], in assay [7] and in assay [9] was inactive. In addition, the Potency entry in assay [2], in assay [3], in assay [4], in [5], in assay [6] and in assay [8] was “inactive” in each case.
Regarding `C=CCCC#N`, the call in assay [1], in assay [7] and in [9] was inactive. Besides, the Potency result in [2], in assay [3], in assay [4], in assay [5], in assay [6] and in assay [8] was “inactive” each time. In assay [10], the Potency result was “inactive”.
On to `Cc1cc(OC(=O)N(C)C)nn1C(=O)N(C)C`, for which the result in [1], in [7] and in [9] was inactive. The Potency result in [2], in assay [3], in assay [4], in assay [5], in assay [6] and in assay [8] was “inactive” in each case. Besides, in [10], the Potency entry is “inactive”.
`NC(=O)OCCCc1ccccc1`: the compound was called inactive in [1] and in assay [7]. Besides, the Potency entry in assay [2], in assay [3], in assay [4], in [5], in [6] and in assay [8] was “inactive” in each case.
`CCOC(=O)COc1ccc(Cl)cc1Cl`: the compound was called inactive in [1] and in [7]. The Potency result in [2], in [3], in [4], in [5], in assay [6] and in [8] was “inactive” throughout. The Potency entry in assay [10] is “inactive”.
`CC1NCCOC1c1ccccc1` (stereo unspecified): the outcome in [1], in assay [7] and in assay [9] was inactive. Further, the Potency result in assay [2], in assay [3], in [4], in [5], in assay [6] and in [8] was “inactive” each time. The Potency result in [10] is “inactive”.
Turning to `CCC(=O)c1ccc(Cl)cc1`, the compound was classed as inactive in assay [1], in assay [7] and in assay [9]. Also, the Potency entry in [2], in assay [3], in [4], in [5], in [6] and in [8] was “inactive” in each case.
On to `CC(C)(O)C(Cl)(Cl)Cl`, for which the outcome in [1], in assay [7] and in assay [9] was inactive. The Potency result in [2], in assay [3], in assay [4], in assay [5] and in [6] was “inactive” throughout.
As for `CCCOC(=O)c1cncn1C(C)c1ccccc1` (stereo unspecified), the call in assay [1] and in [7] was inactive. Besides, the Potency entry in assay [2], in assay [3], in assay [4], in assay [5], in assay [6] and in assay [8] was “inactive” throughout. Besides, in [10], the Potency result was “inactive”.
With `CC1N=C(N)OC1c1ccccc1` (stereo unspecified), the compound was classed as inactive in [1], in assay [7] and in assay [9]. Besides, the Potency entry in assay [2], in assay [3], in assay [4], in assay [6] and in assay [8] was “inactive” throughout. The Potency in [5] is 37.7 µM (active).
For the compound `COC(=O)c1ccc(CBr)cc1`, the compound was called inactive in assay [1], in assay [7] and in assay [9]. Besides, the Potency result in [2], in assay [3], in assay [4], in assay [5], in assay [6] and in [8] was “inactive” throughout. Besides, the Potency result in assay [10] is “inactive”.
For the compound `O=C(Cl)c1ccccc1`, the compound was classed as inactive in assay [1], in assay [7] and in [9]. The Potency result in assay [2], in [3], in assay [4], in assay [5], in [6] and in assay [8] was “inactive” each time. For the same compound, the Potency entry in assay [10] is “inactive”.
On to `CC(C)(C)C(=O)C(Cl)Cl`, for which the compound was called inactive in assay [1], in [7] and in assay [9]. Besides, the Potency result in assay [2], in [3], in [4], in assay [5], in assay [6] and in assay [8] was “inactive” in each case. For the same compound, the Potency entry in assay [10] was “inactive”.
In the case of `C/C=C/CC#N`, the compound was classed as inactive in [1], in assay [7] and in assay [9]. Moreover, the Potency result in [2], in [3], in assay [4], in assay [5], in [6] and in assay [8] was “inactive” in each case. For the same compound, the Potency result in [10] is “inactive”.
As for `CN=CNc1ccc(C)cc1C`, the result in assay [1], in [7] and in [9] was inactive. In addition, the Potency result in assay [2], in assay [3], in assay [4], in [5], in assay [6] and in [8] was “inactive” in each case.
With `O=S1(=O)OCCO1`, the compound was classed as inactive in assay [1], in [7] and in assay [9]. For the same compound, the Potency entry in assay [2], in assay [3], in assay [4], in assay [5], in assay [6] and in assay [8] was “inactive” each time.
In the case of `C=C(Cl)CCl`, the compound was classed as inactive in assay [1], in assay [7] and in assay [9]. Besides, the Potency result in assay [2], in assay [3], in [4], in assay [5], in assay [6] and in assay [8] was “inactive” each time. For the same compound, the Potency entry in [10] is “inactive”.
In the case of `O=C(O)c1c(Cl)ccc2cc(Cl)cnc12`, the compound was called inactive in assay [1] and in assay [7]. The Potency result in [2], in assay [3], in assay [4], in assay [5], in assay [6] and in assay [8] was “inactive” throughout.
With `S=C=S`, the compound was called inactive in [1] and in assay [7]. Moreover, the Potency result in assay [2], in assay [3], in [4], in assay [5], in assay [6] and in assay [8] was “inactive” throughout.
With `C/C(=N\NC(=O)Nc1cc(F)cc(F)c1)c1ncccc1C(=O)O`, the outcome in [1], in assay [7] and in assay [9] was inactive. Also, the Potency result in assay [2], in assay [3], in assay [4], in assay [5], in assay [8] and in assay [10] was “inactive” each time. Moreover, in assay [6], the Potency result was “inactive and 68.6 µM (active)”.
